According to PubChem BioAssay (Tox21):
Records with an inconclusive call do not appear. Calls of active or inactive are those of the source. Unless noted, calls follow the shape of the full dose curve.

Assays:
[1] = Nuclear factor erythroid 2-related factor 2/antioxidant responsive element (Nrf2/ARE) small molecule agonists: qHTS cell viability counter screen in human keratinocytes (AID 1919968; active = well fitted curve in the direction sought with a large enough effect in the repeat runs; an effect the other way counts as inactive or inconclusive; also: nearly all actives have a fitted effect of over 55% in size)
In short: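 CellTiter-Fluor fluorescence, read 1 h after reagent, gave viability in the same wells as the ARE-luciferase assay. KeratinoSens cells (1,500/well) had 23 h compound exposure at 37 C/5% CO2 following 5 h plating.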

[2] = Nuclear factor erythroid 2-related factor 2/antioxidant responsive element (Nrf2/ARE) small molecule agonists: luciferase reporter gene qHTS assay in human keratinocytes (AID 1919969); also: nearly all actives have a fitted effect of over 35% in size
[3] = target: Gonadotropin-releasing hormone receptor (Homo sapiens) (UniProt P30968); assay: Human gonadotropin-releasing hormone receptor (GnRHR) small molecule agonists, calcium flux assay in GnRHR-HEK293 cells (AID 1920063); also: nearly all actives have a fitted effect of over 35% in size
In short: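 Agonist mode: compounds at 15 concentrations, in triplicate, went onto calcium dye-loaded GnRHR-HEK293 cells. Intracellular calcium was then followed as 480/540 nm fluorescence at 1 s intervals over 3 min.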

[4] = target: KiSS-1 receptor (Homo sapiens) (UniProt Q969F8); assay: Human kisspeptin (KISS1R) small molecule agonists, calcium flux assay in KISS1R-HEK293 cells (AID 1920064; active = well fitted curve in the direction sought with a large enough effect in the repeat runs; an effect the other way counts as inactive or inconclusive)
In short: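 Agonist mode: intracellular calcium rise tracked at 1 s intervals over 3 min (480/540 nm) immediately after compound addition to dye-loaded KISS1R-HEK293 stable cells. Each compound tested at 15 concentrations in triplicate.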

[5] = G protein-coupled receptor (GPCR) small molecule agonists, calcium flux assay: HEK293 wild type cell line counter screen (AID 1920065)
In short: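 Calcium flux counter screen: compound added in agonist mode at 15 concentrations in triplicate to dye-loaded parental HEK293 cells. Fluorescence (480/540) read kinetically for 3 min; ATP served as positive control.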

[6] = p53 small molecule agonists, cell-based qHTS assay with human liver microsomes (AID 1963577)
In short: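 Fluorescence of the beta-lactamase reporter in p53RE-bla cells, detected with LiveBLAzer substrate (2 h, room temperature, dark), served as the read-out after 16 h compound exposure at 37 C with human liver microsomes and NADPH, each 0.5 mg/mL final.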

[7] = p53 small molecule agonists, cell-based qHTS assay with rat liver microsomes (AID 1963578)
In short: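 Cells carrying a p53 response element–beta-lactamase reporter were plated and rested 5 h, then dosed with compound in DMSO plus rat liver microsomes and NADPH, each at 0.5 mg/mL final. After 16 h at 37 C, LiveBLAzer substrate was added for 2 h.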

[8] = p53 small molecule agonists, cell-based qHTS assay with human liver microsomes: qHTS cell viability counter screen (AID 1963579); also: nearly all actives have a fitted effect of over 45% in size
In short: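 Cytotoxicity counter screen: p53RE-bla, 4,000 cells/well; 5 h settle, 37 C/5% CO2; cpd + HLM 0.5 mg/mL + NADPH 0.5 mg/mL (final); 16 h, 37 C; CellTiter-Glo, 30 min RT, luminescence.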

[9] = p53 small molecule agonists, cell-based qHTS assay with rat liver microsomes: qHTS cell viability counter screen (AID 1963580); also: nearly all actives have a fitted effect of over 45% in size
In short: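 After the beta-lactamase ratio was read, CellTiter-Glo was added to the same wells and luminescence measured at 30 min; cells had been treated 16 h at 37 C with compounds, rat liver microsomes and NADPH (0.5 mg/mL final each).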

[10] = p53 small molecule agonists, cell-based qHTS assay: qHTS cell viability counter screen (AID 1963581); also: nearly all actives have a fitted effect of over 45% in size
In short: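 Counter screen read by CellTiter-Glo luminescence (ATP content, 30 min at room temperature), run in the same wells as the beta-lactamase reporter read. HCT-116 p53RE-bla cells saw compounds for 16 h at 37 C.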

[11] = p53 small molecule agonists, cell-based qHTS assay (AID 1963582; active = well fitted activation curve with a large enough effect in the signal ratio in the repeat runs, not every such curve was filed as active; the % refers to the signal ratio)
In short: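 Read-out is beta-lactamase FRET fluorescence after 2 h at room temperature with LiveBLAzer B/G substrate. p53 response element-bla cells were treated 16 h at 37 C with compounds in DMSO, added 5 h after seeding.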

[12] = target: 5-hydroxytryptamine receptor 2A (Homo sapiens) (UniProt P28223); assay: 5-hydroxytryptamine receptor 2A (HTR2A) small molecule antagonists, cell-based qHTS assay (AID 1963586); also: nearly all actives have a fitted effect of over 45% in size
In short: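 CHO cells stably expressing human HTR2A were plated for 18 h at 37 C, then loaded with calcium dye for 1 h. Compounds were preincubated 5 min at room temperature before DOI (4 nM solution) was added. Kinetic fluorescence was read for 3 min.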

[13] = target: 5-hydroxytryptamine receptor 2A (Homo sapiens) (UniProt P28223); assay: 5-hydroxytryptamine receptor 2A (HTR2A) small molecule agonists, cell-based qHTS assay (AID 1963587); also: nearly all actives have a fitted effect of over 30% in size
In short: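 CHO cells stably expressing human HTR2A, plated 18 h, loaded with calcium dye 1 h at 37 C. Agonist mode: compounds added and intracellular calcium fluorescence recorded kinetically for 2 min at 1 sec intervals.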

[14] = target: Muscarinic acetylcholine receptor M1 (Homo sapiens) (UniProt P11229); assay: Cholinergic receptor muscarinic 1 (CHRM1) small molecule antagonists, cell-based qHTS assay (AID 1963588); also: nearly all actives have a fitted effect of over 40% in size
In short: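 Compounds were tested at 15 concentrations in three independent runs. Dye-loaded CHRM1-CHO cells were exposed 5 min at room temperature before stimulation by acetylcholine added at 50nM. Intracellular calcium was read kinetically on FDSS for 3 min.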

[15] = target: Muscarinic acetylcholine receptor M1 (Homo sapiens) (UniProt P11229); assay: Cholinergic receptor muscarinic 1 (CHRM1) small molecule agonists, cell-based qHTS assay (AID 1963589); also: nearly all actives have a fitted effect of over 35% in size
In short: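 Agonist-mode calcium-flux screen: compounds at 15 concentrations, three independent runs, were pin-transferred onto dye-loaded human CHRM1-CHO cells. Fluorescence was then recorded kinetically every second over minutes.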

[16] = cAMP Responsive Elements (CRE) small molecule agonists, cell-based qHTS assay (AID 1963590)
In short: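 Agonist mode: compound added to CRE-bla HEK 293T cells (2,000/well, 18 h after plating) for 3 h at 37 C/5% CO2. Reporter activity detected via FRET beta-lactamase substrate, 2 h room-temperature loading.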

[17] = cAMP Responsive Elements (CRE) small molecule antagonists, cell-based qHTS assay (AID 1963591; active = well fitted inhibition curve with a large enough effect in the signal ratio in the repeat runs, not every such curve was filed as active; the % refers to the signal ratio)
In short: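 Antagonist mode: compounds are added alongside the adenylyl cyclase activator NKH477 (0.25 uM final) to CRE-bla HEK293T cells for 3 h. LiveBLAzer FRET substrate, 2 h at room temperature, reports bla expression.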

[18] = target: Beta-2 adrenergic receptor (Homo sapiens) (UniProt P07550); assay: Adrenergic beta2 receptor (ADRB2) small molecule antagonists, cell-based qHTS assay (AID 1963592); also: series mostly up to about 92 µM; nearly all actives have a fitted effect of over 50% in size
In short: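 Assay format: CHO-ADRB2 cells, 18-20hr seeding at 37C/5% CO2, then compound plus 1nM isoproterenol agonist mix for 0.5hr RT. Homogeneous time-resolved fluorescence cAMP detection after 1hr, expressed as 665/615 nm ratio.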

[19] = target: D(2) dopamine receptor (Homo sapiens) (UniProt P14416); assay: Dopamine D2 receptor (DRD2) small molecule antagonists, cell-based qHTS assay (AID 1963595; active = well fitted inhibition curve with a large enough effect in the signal ratio in the repeat runs, with a control signal flat; the % refers to the signal ratio)
In short: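 HTRF cAMP read-out at 665 and 620 nm emission (340 nm excitation). Antagonist mode: compounds were tested against 12 nM quinpirole in DRD2-HEK293 cells, with 200 nM NKH477 raising cAMP and 0.1 mM Ro20-1724 blocking its breakdown.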

[20] = target: D(2) dopamine receptor (Homo sapiens) (UniProt P14416); assay: Dopamine D2 receptor (DRD2) small molecule agonists, cell-based qHTS assay (AID 1963594); also: nearly all actives have a fitted effect of over 35% in size
In short: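 HEK293 cells stably expressing human DRD2, pre-treated with PDE inhibitor Ro20-1724 (0.1 mM final) and compound 10 min at room temperature, then stimulated with NKH477 (200nM […]) for 30 min. cAMP read by HTRF (665/620 nm).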

Measured: Potency

Sequence of D(2) dopamine receptor (Homo sapiens) (P14416 whole entry, looked up): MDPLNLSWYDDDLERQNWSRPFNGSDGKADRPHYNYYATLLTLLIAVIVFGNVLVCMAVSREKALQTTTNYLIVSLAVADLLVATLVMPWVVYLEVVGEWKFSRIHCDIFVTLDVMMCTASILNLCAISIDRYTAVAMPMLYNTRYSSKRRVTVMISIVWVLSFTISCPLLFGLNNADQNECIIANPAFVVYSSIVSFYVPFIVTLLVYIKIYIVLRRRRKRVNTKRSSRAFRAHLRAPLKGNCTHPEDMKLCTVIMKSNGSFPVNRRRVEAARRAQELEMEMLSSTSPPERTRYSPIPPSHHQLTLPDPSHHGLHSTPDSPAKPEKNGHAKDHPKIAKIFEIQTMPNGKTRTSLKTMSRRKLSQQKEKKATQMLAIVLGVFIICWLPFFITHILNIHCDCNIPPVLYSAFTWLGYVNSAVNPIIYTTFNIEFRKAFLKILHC
Sequence of 5-hydroxytryptamine receptor 2A (Homo sapiens) (P28223 whole entry, looked up): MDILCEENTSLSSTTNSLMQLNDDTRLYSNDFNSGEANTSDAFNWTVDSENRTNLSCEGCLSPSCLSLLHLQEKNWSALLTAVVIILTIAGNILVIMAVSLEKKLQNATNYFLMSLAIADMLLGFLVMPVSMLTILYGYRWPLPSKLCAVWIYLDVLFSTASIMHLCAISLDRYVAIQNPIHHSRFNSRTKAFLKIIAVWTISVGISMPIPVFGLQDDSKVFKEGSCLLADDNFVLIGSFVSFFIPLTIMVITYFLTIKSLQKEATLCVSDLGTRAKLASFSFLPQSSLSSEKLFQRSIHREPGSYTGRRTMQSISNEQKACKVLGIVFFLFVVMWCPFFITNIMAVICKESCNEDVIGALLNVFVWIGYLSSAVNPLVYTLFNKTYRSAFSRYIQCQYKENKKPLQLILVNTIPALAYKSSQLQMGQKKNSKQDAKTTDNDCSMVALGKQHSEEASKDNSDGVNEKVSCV
Sequence of Muscarinic acetylcholine receptor M1 (Homo sapiens) (P11229 whole entry, looked up): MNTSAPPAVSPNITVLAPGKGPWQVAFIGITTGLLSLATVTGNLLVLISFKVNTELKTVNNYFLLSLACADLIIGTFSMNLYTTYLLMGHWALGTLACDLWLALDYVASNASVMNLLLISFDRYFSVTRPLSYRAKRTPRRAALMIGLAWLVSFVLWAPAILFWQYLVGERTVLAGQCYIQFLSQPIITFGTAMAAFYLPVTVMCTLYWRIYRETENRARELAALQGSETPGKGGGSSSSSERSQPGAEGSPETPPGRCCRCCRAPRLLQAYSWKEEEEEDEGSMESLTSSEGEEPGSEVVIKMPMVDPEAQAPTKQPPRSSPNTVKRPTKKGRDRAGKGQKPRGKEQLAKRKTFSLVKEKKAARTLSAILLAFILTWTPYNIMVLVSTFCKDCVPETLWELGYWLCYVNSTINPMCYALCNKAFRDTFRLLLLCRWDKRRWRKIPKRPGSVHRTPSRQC
Sequence of KiSS-1 receptor (Homo sapiens) (Q969F8 whole entry, looked up): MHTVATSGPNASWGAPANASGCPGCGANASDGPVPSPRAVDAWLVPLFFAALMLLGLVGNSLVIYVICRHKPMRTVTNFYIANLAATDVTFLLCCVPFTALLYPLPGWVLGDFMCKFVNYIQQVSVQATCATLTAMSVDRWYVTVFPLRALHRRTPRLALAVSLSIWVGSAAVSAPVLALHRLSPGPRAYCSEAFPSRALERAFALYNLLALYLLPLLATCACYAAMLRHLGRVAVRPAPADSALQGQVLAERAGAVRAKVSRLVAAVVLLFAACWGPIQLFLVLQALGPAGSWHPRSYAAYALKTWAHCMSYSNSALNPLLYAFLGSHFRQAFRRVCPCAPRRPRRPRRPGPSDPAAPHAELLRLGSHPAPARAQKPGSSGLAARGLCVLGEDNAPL
Sequence of Beta-2 adrenergic receptor (Homo sapiens) (P07550 whole entry, looked up): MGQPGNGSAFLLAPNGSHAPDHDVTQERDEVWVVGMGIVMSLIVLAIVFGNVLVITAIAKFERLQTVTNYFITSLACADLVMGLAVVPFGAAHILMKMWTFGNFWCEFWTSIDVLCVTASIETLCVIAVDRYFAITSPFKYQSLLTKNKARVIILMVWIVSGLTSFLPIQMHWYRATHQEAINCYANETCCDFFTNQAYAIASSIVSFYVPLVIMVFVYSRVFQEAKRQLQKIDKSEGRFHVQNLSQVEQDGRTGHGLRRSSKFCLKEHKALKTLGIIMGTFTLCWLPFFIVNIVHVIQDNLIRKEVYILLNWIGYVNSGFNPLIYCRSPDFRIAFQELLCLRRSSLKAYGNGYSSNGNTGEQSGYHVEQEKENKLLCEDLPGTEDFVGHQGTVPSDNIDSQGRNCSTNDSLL
Sequence of Gonadotropin-releasing hormone receptor (Homo sapiens) (P30968 whole entry, looked up): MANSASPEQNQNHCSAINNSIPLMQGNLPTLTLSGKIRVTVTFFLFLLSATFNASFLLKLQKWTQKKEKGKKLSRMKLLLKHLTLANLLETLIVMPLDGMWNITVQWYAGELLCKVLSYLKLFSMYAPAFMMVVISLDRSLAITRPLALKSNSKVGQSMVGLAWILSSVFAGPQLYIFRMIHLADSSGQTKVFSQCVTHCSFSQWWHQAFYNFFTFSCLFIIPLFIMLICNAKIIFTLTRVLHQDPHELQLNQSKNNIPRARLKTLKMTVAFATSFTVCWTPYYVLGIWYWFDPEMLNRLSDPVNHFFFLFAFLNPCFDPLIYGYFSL

CCN[C@H]1CN(CCCOC)S(=O)(=O)c2sc(S(N)(=O)=O)cc21
not listed: [20]
inactive: all other assays above

CCCCC(CC)COP(=O)(OCC(CC)CCCC)OCC(CC)CCCC (configuration not stated)
inactive: all assays above

CC(=O)c1sc(C)nc1C
not listed: [19]
inactive: all other assays above

C/C=C/C(=O)C1=C(C)C=CCC1(C)C
inactive: all assays above

C1=C\CC/C=C\CC/C=C\CC/1
not listed: [20]
inactive: all other assays above

CC(C)[C@H]1CC[C@@H](C)CC1=O
inactive: all assays above

OCC1CC2CC1C1CCC(CO)C21 (configuration not stated)
inactive: all assays above
